Source: PubChem BioAssay (National Center for Advancing Translational Sciences (NCATS))
D2 antagonist – HTS Assay for Allosteric Antagonists of the Human D2 Dopamine Receptor: Primary Screen for Antagonists. HEK293 TREx D2 cells, calcium flux, dopamine EC80. inhibition, % at 10 µM. actives 2% (n = 340,000). AID 485344, 2010; in the data active = inhibition above about 30%; inactive = below that, where a call was filed
Target sequence (P14416 whole entry, looked up): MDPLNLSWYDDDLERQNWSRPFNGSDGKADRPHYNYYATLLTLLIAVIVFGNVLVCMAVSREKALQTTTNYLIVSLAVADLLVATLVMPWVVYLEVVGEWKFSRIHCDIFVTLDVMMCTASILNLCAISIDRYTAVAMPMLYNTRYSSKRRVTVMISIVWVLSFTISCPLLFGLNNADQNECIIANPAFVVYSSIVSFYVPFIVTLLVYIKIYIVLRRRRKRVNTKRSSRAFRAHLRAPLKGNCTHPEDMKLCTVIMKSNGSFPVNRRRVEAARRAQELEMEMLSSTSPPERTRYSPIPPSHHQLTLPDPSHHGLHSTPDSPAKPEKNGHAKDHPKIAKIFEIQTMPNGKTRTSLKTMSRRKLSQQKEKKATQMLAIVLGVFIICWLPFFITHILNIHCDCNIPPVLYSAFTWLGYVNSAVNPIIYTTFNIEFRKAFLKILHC
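HEK293 T-REx D2 cells, tet-induced, calcium dye no-wash. Cpd pintool add, 180 s kinetic, then EC80 DA, 180 s kinetic. Ca flux read.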
D2 PAM-1 – HTS Assay for Positive Allosteric Modulators of the Human D2 Dopamine Receptor: Primary Screen for Potentiators | D(2) dopamine receptor (Homo sapiens), P14416 | potentiation, % at 10 µM | actives 0.34% (n = 340,000) | HEK293 T-REx D2, calcium flux, EC20 dopamine potentiation;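 active = potentiation over 3 SD above the plate norm, cut at about 30% in these data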
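Calcium flux readout, no-wash dye, 1 read/s. Inducible HEK293 Trex D2 line, overnight 30 C. Compound alone 180 s (agonist flags), then EC20 dopamine, another 180 s to score potentiation.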
D2 PAM-2 – Beta-Arrestin HTS for Positive Allosteric Modulators of the Human D2 Dopamine Receptor: Potentiators; D(2) dopamine receptor (Homo sapiens), P14416; actives 0.23% (n = 360,000); potentiation, % (test concentration not listed); DiscoveRx D2 beta-arrestin cells, luminescence, 90 min; 100% = 57 uM dopamine signal; in the data active = potentiation above about 50%; inconclusive = mostly about 30% to 49%
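D2 cells co-treated with compound plus 50 nM dopamine (EC20) for 90 min at 37 deg C to detect potentiation. Beta-arrestin recruitment was read as enzyme-fragment luminescence after 1 h at ambient temperature. Full response was set by 57 uM dopamine.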
D2 ag-1 – Beta-Arrestin HTS for Positive Allosteric Modulators of the Human D2 Dopamine Receptor: Agonists; D(2) dopamine receptor (Homo sapiens), P14416; DiscoveRx PathHunter D2 beta-arrestin, luminescence, 90 min; 100% = 57 uM dopamine signal; activation, % (no concentration beside the values); actives 0.084% (n = 360,000); AID 624465, 2012; in the data active = activation above about 40%; inconclusive = between about 15% and that limit
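DiscoveRx PathHunter D2 beta-arrestin cells (2,100/well) attached overnight, then compound-stimulated 90 min at 37 C in HBSS/10 mM HEPES/0.1% Tween-20 buffer; beta-galactosidase complementation read by luminescence after 1 h at ambient temperature. Dopamine 57 uM final (EC100) as control.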
D2 ag-2 – HTS Assay for Allosteric Agonists of the Human D2 Dopamine Receptor: Primary Screen for Agonists | D(2) dopamine receptor (Homo sapiens), P14416 | HEK293 T-REx D2 cells, calcium flux agonist mode | activation, % at 2 µM | actives 0.53% (n = 340,000) | AID 485358, 2010;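 active = activation over 3 SD above normal in the single-dose calcium agonist read, cut at about 30% in these data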
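Tetracycline-induced HEK293 Trex cells with D2 receptor force-coupled to calcium signaling, plated overnight at 30 C and loaded with no-wash calcium dye. Calcium flux read kinetically for 180 s after compound addition; responses flag agonists.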
A number is an active result; - = inactive; ? = inconclusive; . = no result shown. Sampled rows, rich in hits. Any-hit rate of the full collection: about 2.4%.

SMILES	D2 antagonist	D2 PAM-1	D2 PAM-2	D2 ag-1	D2 ag-2
O=C(CSc1ccc(Br)cc1)Nc1cccc(S(=O)(=O)N2CCOCC2)c1	-	-	-	-	-
C/C(=N\NC(=O)CN(c1ccccc1)S(C)(=O)=O)c1ccccc1O	43.9	-	-	-	-
COc1ccc(-n2c(-c3ccccc3F)nc3c(cnn3-c3ccc(C)cc3)c2=O)cc1	.	-	.	.	-
Cc1cc(C)nc(SCC(=O)c2ccc([N+](=O)[O-])cc2)n1	-	-	76	-	-
OCC1CCCCN1C(=S)NCc1ccco1 (configuration not stated)	-	-	?	-	-
Cc1cccc(/C(N)=N/OC(=O)c2cccs2)c1	.	.	112	?	.
O=C(C[n+]1cccc(CNC(=O)c2ccc(OC(F)F)cc2)c1)Nc1ccc(F)cc1	-	-	-	-	-
Cc1cc(OCCCSc2nc(-c3ccc(C(C)(C)C)cc3)nc3cc(=O)[nH]n23)ccc1Cl	.	-	.	.	-
O=C(NC1CCCC1)c1cc(-c2ccc(Cl)cc2Cl)on1	31	-	-	-	-
O=C(NCCC1=CCCCC1)c1ccc2c(c1)N(Cc1cccc(Cl)c1)C(=O)c1ccccc1S2=O (configuration not stated)	.	.	.	.	-
CCOC(=O)N1CCN(C(=O)c2ccc(OCC)c(OCC)c2)CC1	33	-	-	-	-
CCOc1ccc(NC(=O)CC2C(=O)N(c3ccccc3)C(=O)N2C2CCCCC2)cc1 (configuration not stated)	.	-	.	.	-
Cn1nnnc1SCCCNCc1cc(Br)ccc1OCc1ccccc1	.	-	.	.	-
Cc1ccc2c(Sc3ccc(Cl)cc3)c(C(=O)N3CCCCC3)[nH]c2c1	.	-	.	.	-
CN1CCc2nc(SCCOc3ccccc3)c(C#N)cc2C1	30.9	.	-	-	-
Cc1cc(-c2ccc(C)c(S(=O)(=O)Nc3ccccn3)c2)on1	.	-	.	.	-
Cc1ccc(-n2c(=O)c3c(c4cc(C)ccc4n3C)n(CC(=O)NCCC3=CCCCC3)c2=O)cc1	.	-	.	.	-
O=C(CNC(=O)c1ccc2c(c1)OCCO2)N/N=C/c1ccco1	-	-	-	-	-
COc1ccc(/C=N/N2C(=O)CSC2=S)cc1Br	33.3	-	-	-	-
CCOc1ccc(CN2CCCC(CO)(Cc3ccccc3F)C2)cc1 (configuration not stated)	67	-	-	-	-
CN(C)c1ccc(NC(=O)CN2C(=O)c3ccccc3Sc3ccc(C(=O)N4CCCC4)cc32)cc1	.	-	.	.	-
O=C(NC1CCCC1)c1cc(-c2ccccc2Cl)on1	50	-	-	-	-
CC(C)(C)c1cc(C(=O)N/N=C/c2cc3c(cc2Br)OCO3)n[nH]1	49	-	-	-	-
CC(C)(CO)N=C1NS(=O)(=O)c2cc([N+](=O)[O-])ccc21	-	-	90.3	?	-
Cc1cc(C)nc(NNS(=O)(=O)c2ccc(Cl)cc2)n1	.	.	-	-	.
SMILES	D2 antagonist	D2 PAM-1	D2 PAM-2	D2 ag-1	D2 ag-2
CCCCNC(=O)Cc1coc2ccc3ccccc3c12	-	33	-	-	-
O=C(CCC(=O)Nc1ccccc1)N/N=C/C=C/c1ccccc1	30.3	-	-	-	-
CCn1cc(CN2CCC(C(=O)Nc3ccc(Oc4cccnc4)cc3)CC2)cn1	31	-	-	-	-
CCC1=Nc2ccc(Br)cc2C(c2ccccc2)N1CC(=O)OC (configuration not stated)	-	-	-	-	-
COc1ccc(CCNC(=O)c2cccc(S(=O)(=O)N3CCCC3)c2)cc1OC	-	-	-	-	-
Clc1ccccc1CSc1nc2ccncc2[nH]1	32.3	-	-	-	-
O=C(c1ccc(N2C(=O)C3CC=C(Cl)CC3C2=O)cc1)N1CCCCC1 (configuration not stated)	38	-	-	-	-
CCn1c(=O)c(C(C)=O)nc2ccccc21	33	-	-	-	-
CCOc1ccc2[nH]c3c(NCCOC)ncnc3c2c1	-	31	-	-	-
COc1ccc(C2C(C(=O)c3cccs3)=C(O)C(=O)N2c2cccc(C)n2)cc1 (configuration not stated)	-	-	-	-	-
CSc1ccc(CN2CCCC(CO)(Cc3ccccc3)C2)cc1 (configuration not stated)	51	-	-	-	-
Cc1ccc(C(=O)COC(=O)CSc2cccc3cccnc23)c(C)c1	.	.	57.2	-	.
Cc1cc(C)nc(NC(C)(C)C(=O)O)n1	32.5	-	-	-	-
CCOc1ccccc1NC(=O)COC(=O)c1ccccc1SCC(=O)N1CCCC1	-	-	-	-	-
COc1cccc(CN2CCCN(Cc3ccc(F)cc3)S2(=O)=O)c1	.	-	.	.	-
COc1ccc(OC)c(NC(=O)Cn2c(=O)cc(-c3ccccc3)c3c(C)nn(C)c32)c1	.	-	.	.	-
CSc1ncc(C(=O)NCc2ccc(Cl)cc2)c(C(F)(F)F)n1	.	-	.	.	.
Cc1cc(C)n(CCNC(=O)c2ccco2)n1	-	31	-	-	-
COC(=O)C1=C(C)N(c2ccc(Cl)c(Cl)c2)C(=O)C1	32.1	-	-	-	-
Cc1cc(F)c(F)c(C(=O)N2CCCCC2C)c1Cl (configuration not stated)	-	-	-	-	-
COC(=O)C1=CN(Cc2ccc(OC)cc2)C=C(C(=O)OC)C1c1cc(OC)c(OC)c(OC)c1	-	-	-	-	-
N#Cc1cccc(C(c2nnnn2C2CCCC2)N2CCC(Cc3ccccc3)CC2)c1 (configuration not stated)	-	40	-	-	-
COc1ccccc1N1CCN(c2ccc(NC(=O)c3ccc(C)cc3)cc2C(=O)O)CC1	.	-	.	.	.
